# Measurements from PubChem BioAssay (NCI).
# This is part of a sample that, as a whole, favours compounds with a hit. Of some 79,000 tested, about 15% had one in any assay. Unmarked numbers belong to inactive results. Rule as the data show it: active = growth inhibition above about 70%; inactive = the rest.
# Experiment: NCI Yeast Anticancer Drug Screen. Data for the mec2-1 strain (AID 157)
# Details: S. cerevisiae mec2-1 strain, at 50.0 µM, hits give high values
# In short: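 Cells of the genetically defined mec2-1 yeast strain are incubated with test compound. Inhibition of growth is calculated against vehicle-treated controls.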
row,SMILES,growth inhibition
1,Cc1c(Cl)cccc1N=C=S,-24%
2,NNC(=O)CCCCl,-15.7%
3,O=C(O)CC1=CCCCC1,-21.6%
4,CCOc1ccccc1NC(=O)CCl,3.2%
5,CN(C)c1ccc(O)c2c1CC1CC3C(N(C)C)C(=O)C(C(N)=O)=C(O)C3(O)C(=O)C1=C2O (configuration not stated),29.7%
6,CCOC(=O)CNC,-3.25%
7,CN(C)CCOC(=O)Nc1ccc(Cc2ccc(NC(=O)OCCN(C)C)cc2)cc1,-25.2%
8,NC(CCl)=NCC12CC3CC(CC(C3)C1)C2,25.9%
9,CC(C)(C)NCCC(O)c1cc(C(F)(F)F)nc2c(C(F)(F)F)cccc12 (configuration not stated),-36.1%
10,OCc1cccnc1,-36.9%
11,C/C(O)=C(/C=N/C(=S)Nc1ccccc1)C(=O)Nc1ccccc1C,5.6%
12,CN1CCCN(C(c2ccccc2)c2ccc(Br)cc2)CC1 (configuration not stated),1.95%
13,CC(=O)NC(O)C(Cl)Cl (configuration not stated),-6.05%
14,CCCCCC#CC(=O)O,-3.95%
15,COc1ccc(C(=O)C(=O)c2ccccc2)cc1,34.1%
16,OCCc1ccc(Cl)cc1,8.15%
17,NNc1ncnc2nc[nH]c12,-9.65%
18,CCC(=O)C1C(=O)c2ccccc2C1=O,-12.6%
19,O=C(O)CCCCCNC(=O)OCc1ccccc1,-41.9%

row,SMILES,growth inhibition
1,C=C(OC(C)=O)c1ccccc1,-12.4%
2,Clc1ncnc2nc[nH]c12,-1%
3,C=CCN1CCCC1=O,10.6%
4,CCCCCCCCCCCCCCCCCCSC(=N)N,-16.7%
5,NC(=S)N/N=C/c1ccc(OC(=O)COc2ccccc2)cn1,-13.4%
6,Cn1c(=O)c2[nH]c(CCCCC(=O)O)nc2n(C)c1=O,-13.2%
7,COC1=C(OC)C(=O)C(SC/C=C(\C)CCCC(C)CCCC(C)CCCC(C)C)=CC1=O (configuration not stated),-24.4%
8,C/C(=N\O)c1ccccn1,-16.4%
9,O=C(O)Cc1cccc2ccccc12,-7.55%
10,CC(=O)NC(CCC(=O)c1ccccc1)C(=O)O (configuration not stated),-4.95%
11,C[n+]1c(/C=C\C=C\N2CCCCC2)sc2ccccc21,14.6%
12,Nc1nc(N)nc(N2CCCCC2)n1,-5.75%
13,CCCC1OC(c2ccco2)OCC1CC (configuration not stated),-2.15%
14,COC(=O)C1(CC(C)=O)NC(=S)NC(=O)C1C#N (configuration not stated),-26.9%
15,CC(c1ccccc1)N(C)C (configuration not stated),-1.8%
16,CCOC(OCC)C(=O)c1ccccc1,-19.9%
17,Cc1cc(CC(=O)NCCO)n(CCO)c(=O)c1,-21.5%
18,CCOC(=O)/C(O)=C(\C=N\C(=S)Nc1ccc(Cl)c(Cl)c1)C(=O)OCC,11.2%
